Experimental data taken from PubChem BioAssay.
Calls of active or inactive are those of the source.

Assays:
[1] = system: PRMT1 (protein arginine N-methyltransferase 1); assay: small molecules binding arginine methyltransferase PRMT1 – biochemical, small-molecule microarray, 635 nm fluorescence, primary screen (AID 1088); conditions: higher = more signal;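 further: binding of Prmt1 protein to compounds spotted on small-molecule microarray slides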
[2] = growth effects on S. cerevisiae YJM789 – YJM789 clinical isolate, OD600, 24 h, basal, primary screen (AID 1089); conditions: higher = more signal, called active from +8 up or from −8 down;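 further: growth of clinical yeast isolate S. cerevisiae YJM 789 seeded 1000 cells per well; test concentration not given here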
[3] = S. pombe growth modifiers, basal conditions – strain 972, OD600, 24 h, no modulator, primary screen (AID 1090);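 further: basal condition with compound alone and no growth modifier present; test concentration not given here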; conditions: S. pombe 972 growth, higher = more signal, called active from +8 up or from −8 down
[4] = budding yeast growth modifiers under rapamycin – strain BY4716, OD600, 96 h, primary screen (AID 1091); further: test concentration not given here; conditions: S. cerevisiae BY4716 + rapamycin, higher = more signal, called active from +8 up or from −8 down
[5] = biological target: Torsin-1A-interacting protein 2 (Homo sapiens) (UniProt Q8NFQ8); assay: small molecules binding lysate-expressed LULL1 – cell lysate, human LULL1 lysate, 635/667 nm fluorescence, primary screen (AID 1092); conditions: small-molecule microarray, hLULL1 lysate binding, 635 nm fluorescence; higher = more signal;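 further: probe is lysate of COS7 cells overexpressing human LULL1; score merges per-feature 667 nm fluorescence with signal-to-noise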
[6] = optical density change of DRC41 E. coli – strain DRC41, OD650, 24 h, E. coli filamentation project, primary screen (AID 1093);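 further: MC1000 strain lacking acrAB efflux and sulA so SOS filamentation is blocked; test concentration not given here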; conditions: E. coli DRC41 growth, higher = more signal, called active from +8 up or from −8 down
[7] = probe aLefty2 binding to arrayed compounds – biochemical, biotinylated probe, 635/667 nm fluorescence, primary screen (AID 1094); conditions: small-molecule microarray, higher = more signal;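 further: score merges spot fluorescence near 667 nm with spot signal-to-noise ratio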
[8] = system: Noggin (protein binding on small-molecule microarray); assay: small molecules binding Noggin protein – biochemical, 635/667 nm fluorescence, primary screen (AID 1095); conditions: 635 nm fluorescence, higher = more signal;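 further: score merges 667 nm feature fluorescence with signal to noise over triplicate slides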
[9] = biological target: Neurogenic locus notch homolog protein 3 (Homo sapiens) (UniProt Q9UM47); assay: small molecules binding NOTCH3 protein – biochemical, 635/667 nm fluorescence, primary screen (AID 1096); conditions: small-molecule microarray, 635 nm fluorescence, higher = more signal
[10] = probe aEGFR binding to arrayed compounds – biochemical, biotinylated probe, 635/667 nm fluorescence, primary screen (AID 1097); conditions: small-molecule microarray, higher = more signal;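 further: probe is a biotinylated anti-EGFR antibody binding compounds printed on slides; score combines fluorescence near 667 nm and signal to noise of each spot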
[11] = system: Plasmodium falciparum Sir2 (PF13_0152, Sir2A); assay: Plasmodium falciparum Sir2A binding compounds – biochemical, small-molecule microarray, 635 nm fluorescence, primary screen (AID 1098); conditions: fluorescence 635 nm, higher = more signal;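 further: score merges spot fluorescence intensity with its signal-to-noise ratio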
[12] = probe aDKK1 binding to arrayed compounds – biochemical, biotinylated probe, 635/667 nm fluorescence, primary screen (AID 1099); conditions: small-molecule microarray, higher = more signal;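 further: score merges 667nm spot fluorescence with signal to noise across triplicate slides; reference of the scale not given here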
[13] = probe aCHRDL2 binding to arrayed compounds – biochemical, biotinylated probe, 635/667 nm fluorescence, primary screen (AID 1100); conditions: small-molecule microarray, higher = more signal
[14] = change in splice reporter luminescence, either direction, cell-based, HEK293, spliceosome inhibition project, primary screen (AID 1101); conditions: HEK293 splicing luciferase reporter, 24 h, higher = more signal, called active from +8 up or from −8 down;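 further: HEK293 cells carrying a splicing-competent luciferase reporter gene; test concentration not given here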
[15] = biological target: Fibroblast growth factor 10 (Homo sapiens) (UniProt O15520); assay: compounds binding fibroblast growth factor 10 – biochemical, small-molecule microarray, 635 nm fluorescence, primary screen (AID 1102); conditions: FGF10 binding, fluorescence 635 nm, higher = more signal
[16] = system: glycogen synthase kinase-3 (GSK3A per assay name; protocol says GSK3B); assay: compounds binding glycogen synthase kinase-3 – biochemical, small-molecule microarray, 635 nm fluorescence, GSK3A, primary screen (AID 1103); conditions: fluorescence 635 nm, higher = more signal; further: the record names both GSK3A and GSK3B
[17] = biological target: Epidermal growth factor receptor (Homo sapiens) (UniProt P00533); assay: compounds binding epidermal growth factor receptor – biochemical, small-molecule microarray, 635 nm fluorescence, primary screen (AID 1104); conditions: EGFR binding, higher = more signal;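 further: score merges 667 nm emission intensity with spot signal to noise over triplicate slides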
[18] = biological target: Follistatin-related protein 3 (Homo sapiens) (UniProt O95633); assay: compounds binding follistatin-related protein 3 – biochemical, small-molecule microarray, 635 nm fluorescence, primary screen (AID 1105); conditions: FSTL3 binding, higher = more signal;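 further: score merges emission near 667 nm and signal to noise per printed spot across three slides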
[19] = biological target: Dickkopf-related protein 1 (Homo sapiens) (UniProt O94907); assay: small molecules binding DKK1 protein – biochemical, small-molecule microarray, 635 nm fluorescence scan, primary screen (AID 1106); conditions: higher = more signal;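 further: score merges emission near 667 nm with signal to noise over three replicate slides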
[20] = system: Inhibin beta A chain (activin A); assay: small molecules binding activin A – biochemical, small-molecule microarray, 635 nm fluorescence scan, primary screen (AID 1107); conditions: INHBA, higher = more signal;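 further: mouse activin A protein probed at 4.33 µg/mL on printed slides; score merges bound-protein fluorescence near 667 nm with spot signal-to-noise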

Chain of Torsin-1A-interacting protein 2 (Homo sapiens) (Q8NFQ8 whole entry, looked up): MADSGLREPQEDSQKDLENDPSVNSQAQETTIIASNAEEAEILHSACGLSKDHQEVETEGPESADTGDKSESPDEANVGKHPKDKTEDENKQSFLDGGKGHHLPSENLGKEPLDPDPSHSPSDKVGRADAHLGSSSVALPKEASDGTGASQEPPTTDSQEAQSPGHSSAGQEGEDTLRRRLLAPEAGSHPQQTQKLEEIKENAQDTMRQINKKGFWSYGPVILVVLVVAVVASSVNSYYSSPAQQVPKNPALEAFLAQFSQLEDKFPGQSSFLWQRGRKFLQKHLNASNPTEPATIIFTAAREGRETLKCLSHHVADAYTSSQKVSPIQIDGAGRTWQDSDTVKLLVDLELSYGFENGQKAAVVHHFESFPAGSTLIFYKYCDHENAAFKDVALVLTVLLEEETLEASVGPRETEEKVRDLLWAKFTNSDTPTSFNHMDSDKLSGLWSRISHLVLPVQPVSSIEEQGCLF
Chain of Epidermal growth factor receptor (Homo sapiens) (P00533 whole entry, looked up): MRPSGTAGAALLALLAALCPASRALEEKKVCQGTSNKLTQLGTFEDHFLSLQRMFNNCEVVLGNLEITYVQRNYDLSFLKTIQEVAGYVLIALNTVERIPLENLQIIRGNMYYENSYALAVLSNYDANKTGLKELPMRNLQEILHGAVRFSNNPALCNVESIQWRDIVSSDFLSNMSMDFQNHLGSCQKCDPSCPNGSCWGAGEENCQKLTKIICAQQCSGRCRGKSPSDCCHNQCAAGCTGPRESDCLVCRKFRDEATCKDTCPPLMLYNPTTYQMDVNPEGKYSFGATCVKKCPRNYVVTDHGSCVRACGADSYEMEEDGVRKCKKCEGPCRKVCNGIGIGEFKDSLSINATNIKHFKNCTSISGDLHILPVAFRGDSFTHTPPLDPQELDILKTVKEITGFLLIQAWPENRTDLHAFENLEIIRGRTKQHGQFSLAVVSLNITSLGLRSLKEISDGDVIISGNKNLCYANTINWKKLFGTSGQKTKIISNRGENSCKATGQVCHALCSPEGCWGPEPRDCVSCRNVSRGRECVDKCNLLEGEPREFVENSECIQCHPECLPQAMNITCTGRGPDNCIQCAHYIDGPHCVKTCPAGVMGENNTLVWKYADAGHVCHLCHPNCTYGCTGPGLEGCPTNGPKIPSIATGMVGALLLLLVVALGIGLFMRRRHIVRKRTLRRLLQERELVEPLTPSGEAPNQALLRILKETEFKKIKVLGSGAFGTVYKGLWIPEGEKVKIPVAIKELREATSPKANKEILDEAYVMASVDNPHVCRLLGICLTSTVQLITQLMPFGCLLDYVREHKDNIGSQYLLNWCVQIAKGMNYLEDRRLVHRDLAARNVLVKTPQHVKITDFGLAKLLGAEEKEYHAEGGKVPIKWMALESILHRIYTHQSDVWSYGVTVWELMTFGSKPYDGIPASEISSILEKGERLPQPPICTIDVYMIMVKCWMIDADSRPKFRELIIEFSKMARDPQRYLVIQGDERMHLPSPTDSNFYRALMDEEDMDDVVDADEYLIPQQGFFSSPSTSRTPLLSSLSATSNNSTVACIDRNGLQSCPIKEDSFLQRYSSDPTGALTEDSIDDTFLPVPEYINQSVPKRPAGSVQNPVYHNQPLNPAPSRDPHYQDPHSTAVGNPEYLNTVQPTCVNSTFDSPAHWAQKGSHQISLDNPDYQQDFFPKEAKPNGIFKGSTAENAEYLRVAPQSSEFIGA
Chain of Follistatin-related protein 3 (Homo sapiens) (O95633 whole entry, looked up): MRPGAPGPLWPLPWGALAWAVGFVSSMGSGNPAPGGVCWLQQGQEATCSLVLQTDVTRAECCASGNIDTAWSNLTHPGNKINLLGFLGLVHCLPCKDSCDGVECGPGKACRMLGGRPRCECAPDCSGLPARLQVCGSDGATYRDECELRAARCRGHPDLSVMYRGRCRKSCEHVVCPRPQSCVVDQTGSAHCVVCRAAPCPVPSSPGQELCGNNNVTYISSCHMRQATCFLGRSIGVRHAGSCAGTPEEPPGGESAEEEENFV
Chain of Fibroblast growth factor 10 (Homo sapiens) (O15520 whole entry, looked up): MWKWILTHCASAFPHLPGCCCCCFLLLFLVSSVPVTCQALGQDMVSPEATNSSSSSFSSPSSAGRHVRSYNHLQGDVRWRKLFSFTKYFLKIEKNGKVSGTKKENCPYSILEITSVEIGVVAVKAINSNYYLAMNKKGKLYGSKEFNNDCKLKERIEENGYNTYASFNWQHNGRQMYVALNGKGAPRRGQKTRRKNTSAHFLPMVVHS
Chain of Dickkopf-related protein 1 (Homo sapiens) (O94907 whole entry, looked up): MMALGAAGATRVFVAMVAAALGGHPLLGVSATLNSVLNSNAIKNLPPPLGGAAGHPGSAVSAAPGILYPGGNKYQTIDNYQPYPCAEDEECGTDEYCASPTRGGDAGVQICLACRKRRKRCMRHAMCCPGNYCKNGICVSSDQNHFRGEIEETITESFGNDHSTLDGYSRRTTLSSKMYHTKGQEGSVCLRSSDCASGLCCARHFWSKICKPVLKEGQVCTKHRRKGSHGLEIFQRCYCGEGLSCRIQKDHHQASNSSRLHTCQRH
Chain of Neurogenic locus notch homolog protein 3 (Homo sapiens) (Q9UM47 whole entry, looked up): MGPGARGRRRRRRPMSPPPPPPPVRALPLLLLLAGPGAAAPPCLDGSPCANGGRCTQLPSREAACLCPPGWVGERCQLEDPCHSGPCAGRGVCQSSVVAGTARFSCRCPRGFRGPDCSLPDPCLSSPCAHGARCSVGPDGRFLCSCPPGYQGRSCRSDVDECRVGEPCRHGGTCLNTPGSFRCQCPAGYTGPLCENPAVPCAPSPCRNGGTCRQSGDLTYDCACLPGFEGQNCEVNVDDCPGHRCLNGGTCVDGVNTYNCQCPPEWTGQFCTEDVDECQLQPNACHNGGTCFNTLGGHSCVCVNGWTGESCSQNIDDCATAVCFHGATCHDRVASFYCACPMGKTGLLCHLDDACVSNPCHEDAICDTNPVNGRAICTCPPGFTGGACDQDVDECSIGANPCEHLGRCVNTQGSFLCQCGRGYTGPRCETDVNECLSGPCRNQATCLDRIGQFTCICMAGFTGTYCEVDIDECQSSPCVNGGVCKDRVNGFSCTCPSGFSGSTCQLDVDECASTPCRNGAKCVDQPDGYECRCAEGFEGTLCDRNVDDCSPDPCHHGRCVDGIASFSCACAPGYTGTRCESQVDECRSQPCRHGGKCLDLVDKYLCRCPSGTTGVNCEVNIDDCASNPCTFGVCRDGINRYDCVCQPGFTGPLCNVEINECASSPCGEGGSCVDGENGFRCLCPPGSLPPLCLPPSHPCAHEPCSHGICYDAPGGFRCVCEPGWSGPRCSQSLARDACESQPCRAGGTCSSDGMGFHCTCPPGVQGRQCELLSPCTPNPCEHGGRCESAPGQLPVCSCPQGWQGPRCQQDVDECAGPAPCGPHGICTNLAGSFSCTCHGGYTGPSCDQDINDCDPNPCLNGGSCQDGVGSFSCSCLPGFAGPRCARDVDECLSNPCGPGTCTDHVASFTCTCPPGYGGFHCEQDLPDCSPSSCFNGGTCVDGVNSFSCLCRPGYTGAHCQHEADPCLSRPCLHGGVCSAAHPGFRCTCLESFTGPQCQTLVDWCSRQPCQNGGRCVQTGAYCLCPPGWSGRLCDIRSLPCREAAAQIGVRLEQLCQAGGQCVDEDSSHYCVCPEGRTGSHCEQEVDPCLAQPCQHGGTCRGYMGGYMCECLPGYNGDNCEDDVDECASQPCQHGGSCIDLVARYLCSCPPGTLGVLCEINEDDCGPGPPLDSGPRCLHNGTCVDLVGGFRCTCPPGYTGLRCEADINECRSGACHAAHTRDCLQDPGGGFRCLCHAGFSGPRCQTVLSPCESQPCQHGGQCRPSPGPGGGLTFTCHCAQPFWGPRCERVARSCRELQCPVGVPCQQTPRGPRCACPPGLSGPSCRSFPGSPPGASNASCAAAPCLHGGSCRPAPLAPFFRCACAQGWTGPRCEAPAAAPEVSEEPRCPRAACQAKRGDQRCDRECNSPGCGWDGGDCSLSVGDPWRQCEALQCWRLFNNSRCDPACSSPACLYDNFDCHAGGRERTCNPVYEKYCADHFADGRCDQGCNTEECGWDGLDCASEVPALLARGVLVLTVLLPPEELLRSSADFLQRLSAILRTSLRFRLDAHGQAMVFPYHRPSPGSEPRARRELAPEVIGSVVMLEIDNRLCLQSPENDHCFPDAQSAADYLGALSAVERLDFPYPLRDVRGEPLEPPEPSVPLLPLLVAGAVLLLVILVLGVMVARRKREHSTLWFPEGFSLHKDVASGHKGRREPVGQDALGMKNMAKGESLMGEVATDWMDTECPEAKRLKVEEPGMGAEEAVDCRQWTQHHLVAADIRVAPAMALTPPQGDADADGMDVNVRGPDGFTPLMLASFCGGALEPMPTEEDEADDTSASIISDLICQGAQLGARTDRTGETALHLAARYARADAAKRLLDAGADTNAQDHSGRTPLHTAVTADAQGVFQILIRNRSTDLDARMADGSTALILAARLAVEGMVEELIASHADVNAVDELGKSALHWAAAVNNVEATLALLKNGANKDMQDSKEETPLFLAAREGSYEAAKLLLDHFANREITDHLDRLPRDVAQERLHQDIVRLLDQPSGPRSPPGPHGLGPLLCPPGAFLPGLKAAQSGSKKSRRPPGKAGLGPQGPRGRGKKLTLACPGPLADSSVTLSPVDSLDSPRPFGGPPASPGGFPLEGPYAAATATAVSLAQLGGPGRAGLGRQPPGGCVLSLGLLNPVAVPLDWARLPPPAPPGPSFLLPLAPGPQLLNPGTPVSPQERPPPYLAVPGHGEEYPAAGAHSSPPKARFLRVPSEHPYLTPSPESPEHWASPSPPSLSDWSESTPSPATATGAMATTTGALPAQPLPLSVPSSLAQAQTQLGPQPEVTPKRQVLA

SMILES | composite z-score [1] | z-score [2] | z-score [3] | z-score [4] | composite z-score [5] | z-score [6] | composite z-score [7] | composite z-score [8] | composite z-score [9] | composite z-score [10] | composite z-score [11] | composite z-score [12] | composite z-score [13] | z-score [14] | composite z-score [15] | composite z-score [16] | composite z-score [17] | composite z-score [18] | composite z-score [19] | composite z-score [20]
CC(C)CON=C1C[C@@H](O)[C@@H](O)[C@@H]2[C@@H]3C(=O)N(Cc4ccccc4)C(=O)[C@@H]3CC[C@H]12 | -0.238 | -0.549 (inactive) | -0.449 (inactive) | -1.17 (inactive) | 0.12 | 0.843 (inactive) | -0.117 | 0.454 | 0.824 | 0.088 | 0.296 | -0.373 | -0.583 | -1.59 (inactive) | 0.415 | 0.314 | 0.553 | 0.538 | 0.373 | -0.204
C[C@@H]1C=CCC(=O)OC[C@H](C)C(=O)N[C@@H](Cc2ccccc2)C(=O)OC1 | -0.431 | 0.214 (inactive) | -1.06 (inactive) | -0.0603 (inactive) | 0.146 | -0.234 (inactive) | -0.192 | 0.79 | -0.019 | -0.0513 | -0.0137 | -0.526 | -0.683 | -1.03 (inactive) | 0.3 | -0.0825 | 0.643 | 0.582 | 0.909 | -0.289
CC(C)=CCCC(C)=CCON=C1[C@H]2CCn3c(=O)n(-c4ccccc4)c(=O)n3[C@H]2[C@H](O)[C@@H]2O[C@H]12 | 1.56 | -0.504 (inactive) | -5.66 (inactive) | -0.784 (inactive) | 2.36 | -1.1 (inactive) | 0.207 | 0.59 | 1.07 | -0.0211 | 1.05 | -0.229 | -0.55 | 1.77 (inactive) | 0.726 | 1.26 | 0.752 | 1.25 | 0.912 | 0.722
COc1ccc(O[C@H]2C=C[C@@H](c3ccccc3)O[C@@H]2COC(=O)CCC(C)=NOC[C@@H](O)COCc2ccco2)cc1 | -1.02 | -1.2 (inactive) | -0.761 (inactive) | -0.244 (inactive) | -1.82 | -0.541 (inactive) | -0.443 | -1.66 | -1.74 | -0.48 | -1.47 | -0.866 | 0.0183 | -0.909 (inactive) | -2.67 | -1.95 | -2.8 | -2.9 | -1.99 | -0.0879
COc1cccc([C@H]2Oc3ccc(OC)cc3C(=NO[C@@H](C)c3cc(-c4c(C)cc(C)cc4C)no3)[C@@H]2O)c1 | -0.506 | 0.463 (inactive) | 1.49 (inactive) | 0.626 (inactive) | -0.141 | -0.169 (inactive) | 0.25 | -2.14 | -2.58 | -0.434 | 0.288 | 0.838 | 1.53 | -0.328 (inactive) | -1.66 | -0.532 | -2.38 | -1.99 | -3.26 | 0.313
